Assay results published in PubChem BioAssay (Tox21).
Records with an inconclusive call do not appear. Active and inactive are the calls of the source. Unless noted, calls follow the shape of the dose curve; as a rule, active = well fitted curve in the direction sought with a large enough effect in the repeat runs; inconclusive = weak or mixed curves; inactive = no such curve, though single readings can be large; an effect the other way counts as inactive or inconclusive.

Experiments:
[1] = qHTS assay for small molecules that induce genotoxicity in human embryonic kidney cells expressing luciferase-tagged ATAD5 (AID 651632); also: nearly all actives have a fitted effect of over 15% in size
How it was run: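 HEK293T cells carrying luciferase-tagged ATAD5 were given compound or DMSO vehicle and incubated 16 hr at 37C, 5% CO2. Luciferase activity was read after 30 min at room temperature with Amplite; a rise signals genotoxic stress.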

[2] = qHTS assay for small molecules that induce genotoxicity in human embryonic kidney cells expressing luciferase-tagged ATAD5 - cell viability (AID 651634; calls by dose curve; also: nearly all actives have a fitted effect of over 25% in size)
How it was run: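 HEK293T cells carrying luciferase-tagged ATAD5, 2,000 cells/well, exposed to compound for 15.5 hr at 37C. Viability read as live-cell protease activity by CellTiter-Fluor fluorescence after 30 min at 37C.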

[3] = qHTS assay for small molecule disruptors of the mitochondrial membrane potential - cell viability (AID 720634; calls by dose curve;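 also: human HepG2 liver cancer cells; series mostly up to about 83 µM; nearly all actives have a fitted effect of over 20% in size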)
How it was run: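 HepG2 cells, 2,000 per well, attached overnight, then treated 1 hr at 37 C, 5% CO2. Viability read as ATP by CellTiter-Glo luminescence after 30 min at room temperature. Read in the same wells as the m-MPI membrane-potential dye assay.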

[4] = qHTS assay to test for compound auto fluorescence at 590 nm (red) in HepG2 cells (AID 720674)
How it was run: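 We screened compounds on adherent HepG2 cells, incubating them for an hour at 37 C in 5% CO2 before reading emission at 590 nm under 540 nm excitation; values reflect equivalence to Rose Bengal sodium fluorescence.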

[5] = qHTS assay to test for compound auto fluorescence at 535 nm (green) in HepG2 cells (AID 720675)
[6] = qHTS assay to test for compound auto fluorescence at 460 nm (blue) in HEK293 cells (AID 720678)
How it was run: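 HEK293, 2,000 cells/well, 10% dialyzed FBS; attach 4-5 hr 37C; pin compound or DMSO; o/n 37C/5% CO2; fluorescence 405/460 nm; triamterene-equivalent units.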

[7] = qHTS assay to test for compound auto fluorescence at 590 nm (red) in HEK293 cells (AID 720679)
How it was run: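 Intensity at 540nm excitation and 590nm emission is reported as Rose Bengal sodium-equivalent autofluorescence. Measurements followed overnight exposure (37C, 5% CO2) of HEK293 cells, 2,000 per well, to 23 nL compound.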

[8] = qHTS assay to test for compound auto fluorescence at 535 nm (green) in HEK293 cells (AID 720680)
[9] = qHTS assay to test for compound auto fluorescence at 460 nm (blue) in HEK293 cell free culture (AID 720681)
How it was run: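 Blue fluorescence (Ex 405/Em 460 nm, triamterene-equivalent) was read immediately after pin transfer of compound or DMSO into medium (DMEM, 10% FBS) without cells.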

[10] = qHTS assay to test for compound auto fluorescence at 535 nm (green) in HEK293 cell free culture (AID 720682)
How it was run: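 Green-channel intensity (Ex/Em 485/535 nm) was recorded from compound-treated wells containing only DMEM with 10% FBS. Fluorescein provided the equivalency standard.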

[11] = qHTS assay to test for compound auto fluorescence at 590 nm (red) in HEK293 cell free culture (AID 720683)
How it was run: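 Red-channel autofluorescence of compounds in culture medium (DMEM, 10% FBS), no cells, measured at 540/590 nm. Rose Bengal sodium is the reference fluorophore for equivalence.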

[12] = qHTS assay to test for compound auto fluorescence at 590 nm (red) in HepG2 cell free culture (AID 720684)
How it was run: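 Steps: dispense MEM/10% FBS medium, no cells; pin compound or DMSO vehicle; read red channel, Ex/Em 540/590 nm. Output given as Rose Bengal sodium equivalents.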

[13] = qHTS assay to test for compound auto fluorescence at 460 nm (blue) in HepG2 cell free culture (AID 720685)
How it was run: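 Compound (23 nL) or DMSO pinned into cell-free MEM with 10% FBS; blue fluorescence read at 405/460 nm excitation/emission, expressed as auto-fluorescence equivalency to triamterene.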

[14] = qHTS assay to test for compound auto fluorescence at 535 nm (green) in HepG2 cell free culture (AID 720686)
[15] = qHTS assay to test for compound auto fluorescence at 460 nm (blue) in HepG2 cells (AID 720687)
How it was run: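 Blue-channel autofluorescence (Ex/Em 405/460 nm, triamterene-equivalent) was measured after 1 hr compound exposure at 37 C, 5% CO2. Cells were HepG2, plated overnight at 37 C in MEM plus 10% FBS.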

[16] = molecular target: Glucocorticoid receptor (Homo sapiens) (UniProt P04150); experiment: qHTS assay to identify small molecule agonists of the glucocorticoid receptor (GR) signaling pathway (AID 720691; active = well fitted activation curve with a large enough effect in the signal ratio in the repeat runs, not every such curve was filed as active; the % refers to the signal ratio)
How it was run: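 GR-bla HeLa cells carrying a GRE-driven beta-lactamase reporter, exposed to compounds for 18 h at 37 C. Reporter activation read as fluorescence after 2 h with LiveBLAzer B/G FRET substrate at room temperature.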

[17] = molecular target: Glucocorticoid receptor (Homo sapiens) (UniProt P04150); experiment: qHTS assay to identify small molecule antagonists of the glucocorticoid receptor (GR) signaling pathway (AID 720692; active = well fitted inhibition curve with a large enough effect in the signal ratio in the repeat runs, not every such curve was filed as active; the % refers to the signal ratio)
How it was run: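 GR-bla HeLa cells carrying a GRE-driven beta-lactamase reporter received compound after 4 h plating, then dexamethasone (5 nM final). After 18 h at 37C, the FRET substrate was loaded for 2 h at room temperature and fluorescence read.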

[18] = qHTS assay to identify small molecule antagonists of the glucocorticoid receptor (GR) signaling pathway - cell viability counter screen (AID 720693); also: nearly all actives have a fitted effect of over 55% in size
[19] = qHTS assay for identifying genotoxic compounds that show differential cytotoxicity against isogenic chicken DT40 cell lines with known DNA damage response pathways - wild type cell line (AID 743012); also: nearly all actives have a fitted effect of over 60% in size; also: potency is read from the fitted curve at half-maximal effect
How it was run: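 Wild-type DT40 cells (300/well) exposed to compounds for 40 hours at 37 C/5% CO2. Viability read by CellTiter-Glo luminescence after 30 min at room temperature.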

[20] = qHTS assay for identifying genotoxic compounds that show differential cytotoxicity against isogenic chicken DT40 cell lines with known DNA damage response pathways - Rev3 mutant cell line (AID 743014); also: nearly all actives have a fitted effect of over 55% in size; also: potency is read from the fitted curve at half-maximal effect
[21] = qHTS assay for identifying genotoxic compounds that show differential cytotoxicity against isogenic chicken DT40 cell lines with known DNA damage response pathways - Rad54/Ku70 mutant cell line (AID 743015); also: nearly all actives have a fitted effect of over 60% in size; also: potency is read from the fitted curve at half-maximal effect
[22] = qHTS assay to identify small molecule antagonists of the androgen receptor (AR) signaling pathway - cell viability counter screen (AID 743033; also: nearly all actives have a fitted effect of over 45% in size)
[23] = qHTS assay to identify small molecule antagonists of the androgen receptor (AR) signaling pathway using the MDA cell line - cell viability counter screen (AID 743041; also: nearly all actives have a fitted effect of over 45% in size)
How it was run: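 Cells were plated at 3,000 per well and left 5 h. Compounds in DMSO were then pinned in, followed by R1881. After 16 h at 37C, CellTiter-Fluor fluorescence gave viability.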

[24] = qHTS assay to identify small molecule antagonists of the thyroid receptor (TR) signaling pathway - cell viability counter screen (AID 743064); also: nearly all actives have a fitted effect of over 50% in size
How it was run: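 In rat pituitary GH3.TRE-Luc reporter cells co-exposed to compound and 1 nM T3 for 23.5 h, cytotoxicity was assessed with CellTiter-Fluor in the same wells, read by fluorescence.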

[25] = qHTS assay to identify small molecule antagonists of the thyroid receptor (TR) signaling pathway (AID 743065); also: nearly all actives have a fitted effect of over 55% in size; also: potency is read from the fitted curve at half-maximal effect
How it was run: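 Antagonism measured as loss of luciferase signal in GH3 cells stably carrying a TRE-luciferase reporter, co-treated with compound and T3 (1 nM final) for 23.5 h at 37 C. Viability was read in the same well by CellTiter-Fluor.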

[26] = test system: thyroid hormone receptor (rat, GH3 cells); experiment: qHTS assay to identify small molecule agonists of the thyroid receptor (TR) signaling pathway (AID 743066; calls by dose curve)
[27] = qHTS assay to identify small molecule antagonists of the estrogen receptor alpha (ER-alpha) signaling pathway - cell viability counter screen (AID 743074; calls by dose curve;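 also: HEK293 cells carrying ER-alpha-UAS-bla reporter stimulated with 17beta-estradiol; nearly all actives have a fitted effect of over 45% in size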)
[28] = molecular target: Estrogen receptor (Homo sapiens) (UniProt P03372); experiment: qHTS assay to identify small molecule agonists of the estrogen receptor alpha (ER-alpha) signaling pathway (AID 743075; calls by dose curve;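 also: HEK293 GripTite cells with ER-alpha and UAS-driven beta-lactamase reporter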)
[29] = molecular target: Estrogen receptor (Homo sapiens) (UniProt P03372); experiment: qHTS assay to identify small molecule agonists of the estrogen receptor alpha (ER-alpha) signaling pathway using the BG1 cell line (AID 743079); also: nearly all actives have a fitted effect of over 20% in size
[30] = qHTS assay to identify small molecule antagonists of the estrogen receptor alpha (ER-alpha) signaling pathway using the BG1 cell line (AID 743080; calls by dose curve;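 also: BG1 cells stimulated with 17beta-estradiol alongside compound; series mostly up to about 70 µM; nearly all actives have a fitted effect of over 25% in size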)
How it was run: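 BG1Luc4E2, endogenous ER-alpha, 4xERE-luc; 5 d charcoal-stripped FBS, phenol red free; 24 h plating; cpd + 17beta-estradiol 21.5 h, 37 C/5% CO2; CellTiter-Fluor viability 30 min, then ONE-Glo luciferase 30 min RT.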

[31] = qHTS assay to identify small molecule antagonists of the estrogen receptor alpha (ER-alpha) signaling pathway using the BG1 cell line - cell viability counter screen (AID 743081);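 also: compound given together with 17beta-estradiol as the ER stimulus; series mostly up to about 70 µM; nearly all actives have a fitted effect of over 45% in size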
[32] = molecular target: Aromatase (Homo sapiens) (UniProt P11511); experiment: qHTS assay to identify aromatase inhibitors (AID 743083); also: series mostly up to about 70 µM; nearly all actives have a fitted effect of over 55% in size
[33] = qHTS assay to identify aromatase inhibitors - cell viability counter screen (AID 743084)
[34] = molecular target: Aryl hydrocarbon receptor (Homo sapiens) (UniProt P35869); experiment: qHTS assay to identify small molecule that activate the aryl hydrocarbon receptor (AhR) signaling pathway (AID 743085);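 also: HG2L7.5c1 human HepG2 liver cells with stably integrated DRE-driven firefly reporter; series mostly up to about 70 µM; nearly all actives have a fitted effect of over 15% in size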
How it was run: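 AhR agonist activity is inferred from enhanced light output of a DRE-controlled firefly luciferase reporter in HepG2 cells, measured with ONE-Glo following 24 h treatment at 37C.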

[35] = qHTS assay to identify small molecule that activate the aryl hydrocarbon receptor (AhR) signaling pathway - cell viability counter screen (AID 743086)
How it was run: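 Cytotoxicity counter screen: CellTiter-Fluor signal (30 min, 37 C) in 4000 HepG2 cells/well carrying the DRE-luciferase reporter, following 24 h compound exposure at 37 C.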

[36] = molecular target: Peroxisome proliferator-activated receptor gamma (Homo sapiens) (UniProt P37231); experiment: qHTS assay to identify small molecule agonists of the peroxisome proliferator-activated receptor gamma (PPARg) signaling pathway (AID 743094; active = well fitted activation curve with a large enough effect in the signal ratio in the repeat runs, not every such curve was filed as active; the % refers to the signal ratio)
How it was run: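 GeneBLAzer PPARg UAS-bla HEK293H cells were plated, rested 5 h, then exposed to compounds for 17 h at 37C. Beta-lactamase activity was read by LiveBLAzer B/G FRET substrate fluorescence after 1 h at room temperature.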

[37] = qHTS assay for small molecule agonists of the p53 signaling pathway (AID 651631; calls by dose curve; also: nearly all actives have a fitted effect of over 15% in size)
How it was run: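 We treat p53RE-bla HCT-116 cells with compounds for 16 h at 37 °C, add LiveBLAzer B/G FRET substrate for 2 h at room temperature, and measure fluorescence intensity.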

[38] = qHTS assay for small molecule agonists of the p53 signaling pathway - cell viability (AID 651633; calls by dose curve;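 also: p53RE-bla HCT reporter cells with a stable beta-lactamase p53 reporter; series mostly up to about 83 µM; nearly all actives have a fitted effect of over 30% in size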)
How it was run: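 Viability counter-read: CellTiter-Glo luminescence (30 min, room temperature) in the same p53RE-bla plates. These plates had been exposed to compounds for 16 h at 37 C.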

Measured: Potency

Glucocorticoid receptor (Homo sapiens), sequence (P04150 whole entry, looked up): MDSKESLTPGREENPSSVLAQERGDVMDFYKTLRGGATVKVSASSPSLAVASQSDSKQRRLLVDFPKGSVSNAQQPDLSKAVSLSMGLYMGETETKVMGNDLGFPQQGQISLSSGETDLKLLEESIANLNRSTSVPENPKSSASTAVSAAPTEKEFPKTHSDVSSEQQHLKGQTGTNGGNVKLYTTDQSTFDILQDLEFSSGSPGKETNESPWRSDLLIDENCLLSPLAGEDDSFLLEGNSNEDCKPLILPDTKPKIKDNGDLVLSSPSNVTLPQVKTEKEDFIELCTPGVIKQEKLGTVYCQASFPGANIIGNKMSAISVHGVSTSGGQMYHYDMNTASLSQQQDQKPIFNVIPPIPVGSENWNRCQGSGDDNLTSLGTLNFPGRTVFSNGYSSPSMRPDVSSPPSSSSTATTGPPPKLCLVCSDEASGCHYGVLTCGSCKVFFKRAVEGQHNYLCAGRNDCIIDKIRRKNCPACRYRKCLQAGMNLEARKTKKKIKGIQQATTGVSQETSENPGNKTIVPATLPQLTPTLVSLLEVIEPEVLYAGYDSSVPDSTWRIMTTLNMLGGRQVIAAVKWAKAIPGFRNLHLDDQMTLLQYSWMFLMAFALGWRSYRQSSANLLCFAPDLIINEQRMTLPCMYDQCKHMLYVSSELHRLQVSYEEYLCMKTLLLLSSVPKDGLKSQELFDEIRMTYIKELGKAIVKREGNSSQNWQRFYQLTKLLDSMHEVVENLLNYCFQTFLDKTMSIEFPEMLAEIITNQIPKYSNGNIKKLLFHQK
Aryl hydrocarbon receptor (Homo sapiens), sequence (P35869 whole entry, looked up): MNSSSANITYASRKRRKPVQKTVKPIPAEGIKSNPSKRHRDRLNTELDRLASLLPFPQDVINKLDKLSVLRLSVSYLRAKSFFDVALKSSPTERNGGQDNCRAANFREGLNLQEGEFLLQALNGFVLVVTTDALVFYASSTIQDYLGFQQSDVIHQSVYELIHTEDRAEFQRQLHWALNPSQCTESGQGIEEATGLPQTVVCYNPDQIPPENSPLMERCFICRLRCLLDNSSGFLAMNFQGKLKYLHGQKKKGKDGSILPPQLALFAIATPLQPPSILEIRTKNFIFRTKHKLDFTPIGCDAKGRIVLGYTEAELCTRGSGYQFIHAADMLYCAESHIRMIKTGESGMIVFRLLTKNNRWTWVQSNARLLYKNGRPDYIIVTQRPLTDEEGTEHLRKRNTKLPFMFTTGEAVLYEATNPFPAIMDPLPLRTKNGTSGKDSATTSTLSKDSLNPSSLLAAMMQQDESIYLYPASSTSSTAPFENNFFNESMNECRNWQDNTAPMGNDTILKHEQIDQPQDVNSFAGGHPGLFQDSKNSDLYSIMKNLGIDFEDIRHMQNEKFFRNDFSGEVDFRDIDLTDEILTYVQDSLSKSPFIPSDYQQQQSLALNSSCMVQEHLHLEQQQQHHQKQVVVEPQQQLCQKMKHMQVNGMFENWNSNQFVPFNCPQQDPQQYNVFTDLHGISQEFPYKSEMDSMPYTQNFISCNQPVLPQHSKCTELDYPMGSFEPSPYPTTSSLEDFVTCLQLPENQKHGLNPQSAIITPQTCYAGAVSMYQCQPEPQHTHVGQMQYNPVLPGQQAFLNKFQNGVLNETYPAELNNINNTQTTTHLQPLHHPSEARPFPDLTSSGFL
Aromatase (Homo sapiens), sequence (P11511 whole entry, looked up): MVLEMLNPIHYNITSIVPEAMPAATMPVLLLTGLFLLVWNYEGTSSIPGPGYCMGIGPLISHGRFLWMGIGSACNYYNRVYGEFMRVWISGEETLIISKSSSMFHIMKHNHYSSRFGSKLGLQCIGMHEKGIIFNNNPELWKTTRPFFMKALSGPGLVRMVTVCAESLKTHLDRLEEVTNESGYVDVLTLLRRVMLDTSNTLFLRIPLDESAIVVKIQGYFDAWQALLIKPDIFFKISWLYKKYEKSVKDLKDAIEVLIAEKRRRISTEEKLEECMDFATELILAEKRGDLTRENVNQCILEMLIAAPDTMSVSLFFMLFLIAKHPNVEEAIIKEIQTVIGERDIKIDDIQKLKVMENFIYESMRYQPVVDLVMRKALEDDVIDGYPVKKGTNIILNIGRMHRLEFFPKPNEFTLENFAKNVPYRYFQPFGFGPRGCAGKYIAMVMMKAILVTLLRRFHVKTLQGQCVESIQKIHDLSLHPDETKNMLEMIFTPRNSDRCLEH
Estrogen receptor (Homo sapiens), sequence (P03372 whole entry, looked up): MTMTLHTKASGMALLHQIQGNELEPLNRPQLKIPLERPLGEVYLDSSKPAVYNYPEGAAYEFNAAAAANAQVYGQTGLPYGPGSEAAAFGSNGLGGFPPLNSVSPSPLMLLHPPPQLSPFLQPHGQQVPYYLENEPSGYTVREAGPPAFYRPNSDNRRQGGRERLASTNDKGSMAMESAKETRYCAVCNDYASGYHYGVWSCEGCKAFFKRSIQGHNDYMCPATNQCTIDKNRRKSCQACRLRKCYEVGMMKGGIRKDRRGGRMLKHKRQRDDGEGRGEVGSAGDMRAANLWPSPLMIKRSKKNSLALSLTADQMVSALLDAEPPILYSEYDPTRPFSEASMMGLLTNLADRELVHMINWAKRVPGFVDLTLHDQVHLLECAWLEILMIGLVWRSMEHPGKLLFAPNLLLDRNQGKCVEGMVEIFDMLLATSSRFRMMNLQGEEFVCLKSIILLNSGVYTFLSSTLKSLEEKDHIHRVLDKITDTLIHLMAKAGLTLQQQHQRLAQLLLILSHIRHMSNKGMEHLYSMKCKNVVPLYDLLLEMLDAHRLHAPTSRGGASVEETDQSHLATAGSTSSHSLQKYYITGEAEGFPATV
Peroxisome proliferator-activated receptor gamma (Homo sapiens), sequence (P37231 whole entry, looked up): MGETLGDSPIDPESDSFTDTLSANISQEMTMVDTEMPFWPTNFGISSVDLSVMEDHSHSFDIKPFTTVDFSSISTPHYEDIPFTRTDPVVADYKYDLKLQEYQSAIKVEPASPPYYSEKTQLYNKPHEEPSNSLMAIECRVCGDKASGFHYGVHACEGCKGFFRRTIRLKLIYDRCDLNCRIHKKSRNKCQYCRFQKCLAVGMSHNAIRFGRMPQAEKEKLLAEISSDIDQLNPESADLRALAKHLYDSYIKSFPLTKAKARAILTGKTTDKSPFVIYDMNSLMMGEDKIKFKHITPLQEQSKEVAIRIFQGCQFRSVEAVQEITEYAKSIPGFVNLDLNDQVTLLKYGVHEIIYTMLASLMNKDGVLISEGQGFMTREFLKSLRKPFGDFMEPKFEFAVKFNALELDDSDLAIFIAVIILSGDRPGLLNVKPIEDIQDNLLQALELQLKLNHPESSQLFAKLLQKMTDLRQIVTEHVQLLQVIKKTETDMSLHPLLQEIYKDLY

CCOC(=O)C1(c2ccccc2)CCCN(C)CC1 (stereo not given)
not listed: [37] | [38]
inactive: all other assays above

CCc1cc(OC)c(C[C@@H](C)N)cc1OC
active: [19] 56.7 µM | [20] 63.6 µM | [21] 71.4 µM | [25] 56.7 µM
not listed: [6] | [23] | [24] | [28] | [29] | [30] | [31] | [35] | [36]
inactive: all other assays above
